What all share (test): PBM binding z-score (relative to random genomic background probes); higher = stronger binding; sequences stand for … in GC…GCGATTGACAGCGTAGAATGAAGG
The test system of assay [1] is FXR:RXRa (NR concentration 270 nM, RXRa partner concentration 90 nM). The procedure, abridged: (§1)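 On custom Agilent 4×180K arrays, double-stranded probes with 34-nt variable regions carried direct-repeat seeds, single-nucleotide variants, half-site ablations or random human genomic background. Ligand-free nuclear receptor dimers were applied for 1 h, and binding was read with antibodies against each partner (one per run). Binding z-scores come from regression-normalized fluorescence, with the random background probes as reference.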

In assay [2] the test system is LXRa:RXRa (NR concentration 270 nM, RXRa partner concentration 90 nM). The gist of the method:
as §1

The test system of assay [3] is LXRa homodimer (NR concentration 270 nM). The gist of the method:
as §1

In assay [4] the test system is LXRb:RXRa (NR concentration 270 nM, RXRa partner concentration 90 nM). The gist of the method:
as §1

The subject of assay [5] is LXRb homodimer (NR concentration 270 nM). The gist of the method: as §1
Assay [6] has as its system PPARa:RXRa (NR concentration 270 nM, RXRa partner concentration 90 nM). The gist of the method: as §1
In assay [7] the test system is PPARg:RXRa (NR concentration 180 nM, RXRa partner concentration 90 nM). The procedure, abridged: as §1
Assay [8] deals with PPARg:RXRa 270nM:90nM, anti-RXR (NR concentration 270 nM, RXRa partner concentration 90 nM). The gist of the method: as §1
In assay [9] the test system is PPARg:RXRa 30nM:10nM, anti-RXR (NR concentration 30 nM, RXRa partner concentration 10 nM). The gist of the method:
as §1

Assay [10] deals with PPARg:RXRa 90nM:30nM, anti-RXR (NR concentration 90 nM, RXRa partner concentration 30 nM). The procedure, abridged:
as §1

Assay [11] concerns PPARg:RXRa DBDmut IVT, anti-RXR (DBD mutation: RXRa K156A/R161A, NR concentration 270 nM, RXRa partner concentration 90 nM). The gist of the method: as §1
Assay [12] has as its system PPARg:RXRa IVT, anti-PPARg (NR concentration 270 nM, RXRa partner concentration 90 nM). The gist of the method: as §1
In assay [13] the test system is PPARg DBDmut:RXRa IVT, anti-PPARg (DBD mutation: PPARg1 K132A/R137A, NR concentration 270 nM, RXRa partner concentration 90 nM). The gist of the method: as §1
Assay [14] concerns PPARg DBDmut IVT, anti-PPARg (DBD mutation: PPARg1 K132A/R137A, NR concentration 270 nM). The procedure, abridged: as §1
The subject of assay [15] is PPARg homodimer (NR concentration 180 nM). The gist of the method: as §1
In assay [16] the test system is PXR:RXRa (NR concentration 270 nM, RXRa partner concentration 90 nM). The procedure, abridged: as §1
For assay [17], the system named is PXR homodimer (NR concentration 270 nM). The gist of the method: as §1
Assay [18] relates to RARa:RXR (NR concentration 270 nM, RXRa partner concentration 90 nM). The gist of the method: as §1
Assay [19] relates to RARa homodimer (NR concentration 270 nM). The procedure, abridged:
as §1

Assay [20] concerns RARb:RXRa (NR concentration 270 nM, RXRa partner concentration 90 nM). The procedure, abridged:
as §1

Regarding ATCTCTAGGTAAAGTGCAGTGAAAGATCGATAGA, the PBM binding z-score in [1] was 0.236; in [2], 0.336; in assay [3], -0.00202; in assay [4], -0.0786; in assay [5], 0.221; in [6], 0.525. The PBM binding z-score is 0.843 in assay [7]; 2.05 in assay [8]; 0.6 in assay [9]; 1.67 in assay [10]; 2.44 in assay [11]; 1.95 in [12]. The PBM binding z-score is 0.431 in assay [13]; 0.336 in assay [14]; 0.363 in [15]; -0.0343 in assay [16]; 0.194 in assay [17]; 0.372 in assay [18]. Moreover, the PBM binding z-score in assay [19] was found to be 0.333; in assay [20], 0.504.

As to TCATATAGGTAAAGGTGAAAGACGAACGATATGA, the PBM binding z-score was 1.12 in [1]; 1.17 in assay [2]; -0.192 in assay [3]; 1.28 in assay [4]; 0.0599 in assay [5]; 3.09 in [6]. Besides, the PBM binding z-score was determined as 4.19 in assay [7]; 4.4 in assay [8]; 4.5 in assay [9]; 4.66 in [10]; 3.92 in assay [11]; 4.19 in assay [12]. The PBM binding z-score in assay [13] is 2; in assay [14], 1.64; in [15] it was 1.19; in assay [16] it was 0.767; in [17], -0.0893; in assay [18], 1.22. Further, the PBM binding z-score in assay [19] turned out to be 0.159; in [20] it was 1.85.

As to CCTTCCGGGTCAAGGTTATAGCACGGGTGGTACG, the PBM binding z-score was 5.06 in [1]; 3.34 in assay [2]; 0.142 in assay [3]; 2.85 in assay [4]; 0.13 in [5]; 4.95 in [6]. In addition, the PBM binding z-score in [7] worked out at 5.1; in [8], 5.24; in assay [9], 2.15; in assay [10], 4.32; in [11] it was 2.99; in [12] it was 4.69. For the same sequence, the PBM binding z-score was found to be 0.688 in assay [13]; 0.0375 in [14]; 2.1 in assay [15]; 3.7 in assay [16]; 0.341 in assay [17]; 4.25 in [18]. The results for the PBM binding z-score in assay [19] and in assay [20] were 0.928 and 4.1, respectively.

For ATCTCTAGGTAAAGTTCAGTGCAAGATCGATAGA, the PBM binding z-score in assay [1] was 1.53; in [2], 2.29; in assay [3], 2.02; in assay [4] it was 1.43; in assay [5] it was 0.722; in assay [6] it was 2.52. Also, the PBM binding z-score in [7] is 3.48; in [8], 4.48; in assay [9], 2.63; in assay [10] it was 4.43; in [11] it was 2.92; in assay [12], 2.81. Also, the PBM binding z-score in assay [13] was determined as 0.415; in assay [14], 1.22; in assay [15], 2.51; in assay [16], 2.32; in assay [17], 1.67; in assay [18], 1.49. Also, the PBM binding z-score in assay [19] stood at 1.38; in assay [20], 2.78.

Consider GGAACAAGGGCAAAGTTGATAGCATCTGTCGACG, for which the PBM binding z-score in assay [1] was 0.623; in assay [2], 0.618; in assay [3], -0.274; in assay [4] it was 0.612; in assay [5], -0.0187; in [6], 3.56. In addition, the PBM binding z-score is 5.8 in assay [7]; 6.3 in assay [8]; 5.66 in assay [9]; 6.8 in assay [10]; 2.8 in assay [11]; 3.73 in [12]. Further, the PBM binding z-score in assay [13] is 0.621; in assay [14], -0.078; in [15], 0.637; in [16] it was 0.784; in assay [17] it was 0.0632; in assay [18], 0.948. The PBM binding z-score in assay [19] is 0.248; in assay [20] it was 2.42.

As to TAGACTAGGTCATGCGGGCCAGTATAGTGTCGGC, the PBM binding z-score in [1] was determined as 3.22; in assay [2], 2.34; in assay [3], 0.304; in [4] it was 1.15; in assay [5], 0.173; in [6] it was 3.96. The PBM binding z-score came to 5.48 in assay [7]; 4.65 in assay [8]; 2.34 in assay [9]; 3.95 in assay [10]; 5.86 in assay [11]; 6.59 in [12]. The PBM binding z-score in assay [13] is 1.88; in assay [14], 2.4; in [15], 0.793; in assay [16], 1.06; in [17] it was -0.131; in assay [18] it was 1.67. Moreover, the PBM binding z-score in [19] is -0.228; in assay [20], 3.55.

On to TCTGCTAGGTCCGTTGGTCAGCTAACGAGCTGCC, for which the PBM binding z-score was -0.505 in assay [1]; -0.6 in assay [2]; -1.09 in assay [3]; -0.828 in [4]; -0.736 in assay [5]; -0.336 in assay [6]. Further, the PBM binding z-score in [7] is -1.2; in assay [8] it was -0.0919; in [9], 0.802; in assay [10] it was 0.586; in assay [11], 0.439; in [12] it was -0.053. Also, the PBM binding z-score in [13] was -0.86; in assay [14], 0.217; in assay [15], -1.34; in [16], -0.511; in [17], -1.26; in assay [18] it was -0.446. In addition, the figures for the PBM binding z-score in [19] and in assay [20] were -1.4 and -0.0528, respectively.

For the origin of these results see the supplement of paper PMC6555819.
